Test results as given in PubChem BioAssay AID1508600 (Functional Genomics Laboratory (NCATS/FGL), 2020).
In all, about 53,000 sequences went through this assay and about 3,700 (7%) were called active. The sample as a whole holds a higher share of actives than the screen did. A number with no mark means an inactive call.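 Rule for the calls: active = gene knockdowns whose robust z-score for IL-1 alpha signal is at least 2 or at most -2, so actives lie on both sides; inactive = the rest.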

Experiment: Components of the Cytosolic LPS Sensing Pathway: Gene Identification via Genome-wide siRNA Screen;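 note: robust z of the log signal after scaling to non-targeting control siRNA wells of the plate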
Details: RAW264.7 macrophages, IL-1a HTRF, actives lie on both sides, screened at 100 nM (by protocol), cells primed 5 h with Pam3CSK4 first
Summary of the method: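 RAW264.7; siRNA 100 nM final, RNAiMAX, 48h 37 degrees C; Pam3CSK4 5 h; LipidA + TransIT-TKO 24 h; IL-1a HTRF; CellTiter-Glo viability; robust z vs negative-control median.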
With GGUUCACGGGUUCUAAGAUTT against Eif1b the z-score was 2.35 (active). GGGUUUUAUGACCUUCAAGTT against Zkscan14 gave a z-score of 0.655. With GGUGCUUCUCUAAGAUAAUTT against Ddias the z-score was 0.776. GCUCAUAAAACUCCAAAAGTT against Mob4 showed a z-score of -0.713. For GGGUUAUGGCUGGAAUCUGTT against Slc12a9, the z-score was -1.52. With GCCAUUGCUAUCCAUCGUGTT against Ddx39b the z-score was -2.57 (active). With GGUUUAGGCAACUAAGUUGTT against Stat5a the z-score was 0.426. Work on GCAAUAAUCGUUCUCAAAATT against Prkab1 yielded a z-score of 1.5. With “GGCAUACAAAGCCCUCUAUTT against Kcnrg” the z-score was -0.457. In the case of GCAAGUCCUACAAUACAACTT against Tk1, the z-score is reported as 5.5 (active). GGAACCUAAUUGAAUGGCUTT against Cmbl gave a z-score of 0.985. Work on GGCAUCCUUGAGCUUUAAATT against Nufip2 yielded a z-score of -0.0213. Sequence GGAACAACUGAAAAUGAAGTT against Ppp1r21 has a z-score of -1.21. For GCUGGUUAGACCCUUCCAATT against Hnf4g, the z-score was 3.56 (active). For GGCACUGAGGUUGUUCAGGTT against Eif3h, the z-score was 0.806. Work on GUGCAUUGUCUUUUGUAGATT against Olfr1095 yielded a z-score of -0.753. With GGUAGUGGAGCUGAAUGUUTT against Kctd8 the z-score was 0.113. GGGAGAAUUUUUGUGCAAGTT against Capza3 showed a z-score of 0.437. For GGUUCAGAAGUUUGGGAGATT against Mrpl48, the z-score was 0.615. In the case of AUGCUUUUUGGAGCCAUAUTT against Olfr307, the z-score is reported as 3.07 (active). GCUUUCCGGAAUACGAGCUTT against Snapc3 gave a z-score of -0.638. For GGCAAAUGGAAACAGCCAUTT against Serpina1d, the z-score was -1.56. For GCAUUCAUUGAUCAAUUCUTT against Zbtb6, the z-score was 2 (active). For GGGAUCCAUCCUUAUUGUUTT against Ybx2, the z-score was -0.101. Work on GGUGGUGAGAUAGAGAAAUTT against C1qc yielded a z-score of -0.115. GGUCAUAGCACCAUGUUCUTT against Gata5 gave a z-score of 0.831. With CGGAAUGAUUCUGACUAAUTT against Mmp7 the z-score was 0.546. CGUUGGAUCUUGAUAAAACTT against Lpar2 gave a z-score of 0.179. GGACACAAAGAAGAAGAGGTT against Tarsl2 showed a z-score of 0.707. Work on GGGAAAGAUAAGCUCAAGGTT against Sh2d2a yielded a z-score of 1.32. For GGUGCUGAUUGACCUAACATT against Wdtc1, the z-score was -2.24 (active). GGAAUCUGCUAUGCUUAAATT against Rdh16f2 showed a z-score of -1.84. GCAACUUACUUGAUCUGAATT against Ap2b1 gave a z-score of -0.292. For GGUGUCAUUCACAAAAACUTT against Csnk1g1, the z-score was -1.09. In the case of GGGUGAGUGUCGGAACUUUTT against Sema6b, the z-score is reported as -0.157. In the case of CCUGGGCCUUAACAAGAAGTT against Upf1, the z-score is reported as -1.32. GCUAUUGAGAAACCACUUATT against Rasef showed a z-score of -0.276. In the case of GGAGGCCAAGCAGAAAGAGTT against Kars, the z-score is reported as 0.184. For GGUUUGGUGUCAGAUGUCATT against Olfr1182, the z-score was -2.32 (active). In the case of GUUGGCAUAUUUUAUGGCATT against Olfr1033, the z-score is reported as 1.28. With GCAACUCAGAAUGUAGUGUTT against Gnai1 the z-score was 0.298. In the case of GGGAAAAUGGAAAAUACAUTT against Emc3, the z-score is reported as 2.59 (active). With CCUAGGUGUCACCAUGAACTT against Ssx9 the z-score was 2.02 (active). In the case of GGAAAAGGUUAAGAAAGCATT against Krr1, the z-score is reported as -2.53 (active). With GGAUGAAAUGAACCUAGAGTT against Sh3pxd2b the z-score was -2.16 (active). Work on GCUCCACACUACGUGUCAUTT against Olfr476 yielded a z-score of 1.66. In the case of GGCCAUCGAACUCAAUCUCTT against Lrrc57, the z-score is reported as 0.243. CCAGUAGAAAGAAUCCAGATT against Gm128 gave a z-score of 0.0855. With GGAAAUUCACAAACAUGGATT against Gins3 the z-score was -1.76. GGGUCAAGUUUACAGAUGATT against Luc7l showed a z-score of 0.0159. GGAAAAUCACAAUCACUUGTT against Ccdc43 gave a z-score of -0.669. GGCCUUUAAUUUCUUACACTT against Akt1s1 gave a z-score of -0.6. With GGAAUAUGCUGCAAAAAUCTT against Camk2g the z-score was -1.58. For CCAUUUGACAAGACUGCCATT against Ppp6r1, the z-score was 0.921. Work on GCAGGACUUACAUGAGAAUTT against Fam13c yielded a z-score of 0.534. CGGUUACAGGUGAAAUCCUTT against Sval1 gave a z-score of -1.36. In the case of “CCUUUGCCUUCAGUUUUAUTT against Pramel20”, the z-score is reported as 0.864. Work on GGGAUGACUUGGAGUCUCUTT against Csnk1d yielded a z-score of -0.0473. With CCAAACGAAGGAAGCUGACTT against Taf6l the z-score was -2.09 (active). For GGAAAGCUUCAAAAUGGUGTT against Foxj2, the z-score was -1.26. In the case of GGAAAGCUCUUUGUGUCGGTT against Gramd3, the z-score is reported as -0.476. In the case of CGACGAAGUGGUCGGAAUUTT against Cryzl1, the z-score is reported as 2.1 (active). With GGUGGAAGCACAGAGUUGCTT against Prdm15 the z-score was 2.14 (active). For CCUGCUUUGUAUCUCCUCCTT against Csprs, the z-score was 0.184. With GGGAAUAUUUGGAUAACUUTT against Pak7 the z-score was 4.24 (active). Sequence CCGCUUCUCUAGUGAAUAATT against Uros has a z-score of -1.56. In the case of CCACGGGAGACAAGAUUCUTT against Hmbs, the z-score is reported as 3.18 (active). In the case of GGAGACUGGAGAGCAAAAUTT against Krt18, the z-score is reported as -1.44. Work on UCCGUUGGAGUAUCGAUGUTT against Trp53rka yielded a z-score of -1.25.
